Shown is part of a subset that was picked to be rich in the strongest signals.
Legend:
Assay in all cases: glycan array binding signal (z-score within array); higher = stronger binding
Settings in all cases: glycan notation: IUPAC condensed, linker removed
[1] = biological target: Fuc(a1-2)Gal(b1-3)GlcNAc6S
Summary of the method: (§1)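 The binding signal is a Z-score computed within each array and averaged over linkers. Arrays of the same protein sequence at different concentrations or buffers were also averaged together. Data originate from 3228 arrays in the Consortium for Functional Glycomics database, kept only where the protein sequence was available.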

[2] = biological target: Fuc(a1-2)Gal(b1-3)[Fuc(a1-4)]GlcNAc(b1-2)Man(a1-3)[Fuc(a1-2)Gal(b1-3)[Fuc(a1-4)]GlcNAc(b1-2)Man(a1-6)]Man(b1-4)GlcNAc(b1-4)GlcNAc
Summary of the method: as §1

[3] = biological target: Fuc(a1-2)Gal(b1-3)[Fuc(a1-4)]GlcNAc(b1-2)Man(a1-6)[Fuc(a1-2)Gal(b1-3)[Fuc(a1-4)]GlcNAc(b1-2)Man(a1-3)]Man(b1-4)GlcNAc(b1-4)[Fuc(a1-6)]GlcNAc
Summary of the method: as §1

[4] = biological target: Fuc(a1-2)Gal(b1-3)[Fuc(a1-4)]GlcNAc(b1-3)[Gal(b1-4)GlcNAc(b1-6)]Gal(b1-4)Glc
Summary of the method: as §1

[5] = biological target: Fuc(a1-2)Gal(b1-4)Glc
Summary of the method: as §1

[6] = biological target: Fuc(a1-2)Gal(b1-4)GlcNAc(b1-3)[Fuc(a1-2)Gal(b1-4)GlcNAc(b1-6)]GalNAc
Summary of the method: as §1

[7] = biological target: Fuc(a1-2)Gal(b1-4)[Fuc(a1-3)]GlcNAc(b1-3)[Neu5Ac(a2-6)Gal(b1-4)GlcNAc(b1-6)]Gal(b1-4)Glc
Summary of the method: as §1

[8] = biological target: Fuc(a1-2)Gal6S(b1-4)Glc6S
Summary of the method: as §1

[9] = biological target: Fuc(a1-2)[Gal(a1-3)]Gal(b1-3)GlcNAc(b1-2)Man(a1-3)[Fuc(a1-2)[Gal(a1-3)]Gal(b1-3)GlcNAc(b1-2)Man(a1-6)]Man(b1-4)GlcNAc(b1-4)GlcNAc
Summary of the method: as §1

[10] = biological target: Fuc(a1-2)[Gal(a1-3)]Gal(b1-4)[Fuc(a1-3)]GlcNAc
Summary of the method: as §1

[11] = biological target: Fuc(a1-2)[GalNAc(a1-3)]Gal(b1-4)GlcNAc(b1-3)Gal(b1-4)GlcNAc
Summary of the method: as §1

[12] = biological target: Fuc(a1-3)[Gal(b1-4)]GlcNAc(b1-2)Man(a1-3)[Fuc(a1-3)[Gal(b1-4)]GlcNAc(b1-2)Man(a1-6)]Man(b1-4)GlcNAc(b1-4)GlcNAc
Summary of the method: as §1

[13] = biological target: Fuc(a1-3)[Gal(b1-4)]GlcNAc(b1-3)Gal(b1-3)[Fuc(a1-4)]GlcNAc
Summary of the method: as §1

[14] = biological target: Fuc(a1-3)[Gal(b1-4)]GlcNAc(b1-4)Gal(b1-4)[Fuc(a1-3)]GlcNAc(b1-4)Gal(b1-4)[Fuc(a1-3)]GlcNAc
Summary of the method: as §1

[15] = biological target: Fuc(a1-3)[GalNAc(b1-4)]GlcNAc
Summary of the method: as §1

[16] = biological target: Fuc(a1-3)[GalNAc(b1-4)]GlcNAc6S
Summary of the method: as §1

[17] = biological target: Fuc(a1-3)[GalNAc3S(b1-4)]GlcNAc
Summary of the method: as §1

[18] = biological target: Gal(a1-3)Gal(b1-3)[Fuc(a1-4)]GlcNAc(b1-2)Man(a1-3)[Gal(a1-3)Gal(b1-3)[Fuc(a1-4)]GlcNAc(b1-2)Man(a1-6)]Man(b1-4)GlcNAc(b1-4)GlcNAc
Summary of the method: as §1

[19] = biological target: Gal(a1-4)GlcNAc
Summary of the method: as §1

[20] = biological target: Gal(b1-3)Gal
Summary of the method: as §1

[21] = biological target: Gal(b1-3)Gal(b1-4)GlcNAc
Summary of the method: as §1

[22] = biological target: Gal(b1-3)GalNAc
Summary of the method: as §1

[23] = biological target: Gal(b1-3)GlcNAc(b1-2)Man(a1-3)[Gal(b1-3)GlcNAc(b1-2)Man(a1-6)]Man(b1-4)GlcNAc(b1-4)GlcNAc
Summary of the method: as §1

[24] = biological target: Gal(b1-3)GlcNAc(b1-3)Gal(b1-4)[Fuc(a1-3)]GlcNAc(b1-6)[Gal(b1-3)GlcNAc(b1-3)]Gal(b1-4)Glc
Summary of the method: as §1

[25] = biological target: Gal(b1-4)GlcNAc(b1-2)Man(a1-3)[GlcNAc(b1-2)Man(a1-6)]Man(b1-4)GlcNAc(b1-4)GlcNAc
Summary of the method: as §1

[26] = biological target: Gal(b1-4)GlcNAc(b1-2)Man(a1-6)Man(b1-4)GlcNAc(b1-4)GlcNAc
Summary of the method: as §1

[27] = biological target: Gal(b1-4)GlcNAc(b1-2)[Gal(b1-4)GlcNAc(b1-6)]Man(a1-6)[Gal(b1-4)GlcNAc(b1-2)Man(a1-3)]Man(b1-4)GlcNAc(b1-4)GlcNAc
Summary of the method: as §1

[28] = biological target: Gal(b1-4)GlcNAc(b1-6)GalNAc
Summary of the method: as §1

[29] = biological target: Gal3S(b1-3)[Fuc(a1-4)]GlcNAc
Summary of the method: as §1

[30] = biological target: Gal3S(b1-4)GlcNAc
Summary of the method: as §1

[31] = biological target: Gal6S(b1-3)GlcNAc
Summary of the method: as §1

[32] = biological target: GalNAc(b1-4)GlcNAc
Summary of the method: as §1

[33] = biological target: Glc(b1-4)Glc
Summary of the method: as §1

[34] = biological target: Glc(b1-6)Glc
Summary of the method: as §1

[35] = biological target: Man(a1-2)Man(a1-3)[Man(a1-2)Man(a1-6)]Man
Summary of the method: as §1

[36] = biological target: Man(a1-2)Man(a1-6)[Man(a1-3)]Man(a1-6)[Man(a1-2)Man(a1-2)Man(a1-3)]Man(b1-4)GlcNAc(b1-4)GlcNAc
Summary of the method: as §1

[37] = biological target: Neu5Ac(a2-3)Gal(b1-3)GalNAc(b1-4)[Neu5Ac(a2-3)]Gal(b1-4)Glc
Summary of the method: as §1

[38] = biological target: Neu5Ac(a2-3)Gal(b1-3)GlcNAc
Summary of the method: as §1

[39] = biological target: Neu5Ac(a2-3)Gal(b1-3)[Neu5Ac(a2-6)]GalNAc
Summary of the method: as §1

[40] = biological target: Neu5Ac(a2-3)Gal(b1-4)GlcNAc(b1-3)Gal(b1-4)[Fuc(a1-3)]GlcNAc
Summary of the method: as §1

[41] = biological target: Neu5Ac(a2-3)Gal(b1-4)[Fuc(a1-3)]GlcNAc(b1-3)Gal
Summary of the method: as §1

[42] = biological target: Neu5Ac(a2-3)Gal(b1-4)[Fuc(a1-3)]GlcNAc(b1-3)Gal(b1-4)[Fuc(a1-3)]GlcNAc(b1-3)Gal(b1-4)[Fuc(a1-3)]GlcNAc
Summary of the method: as §1

[43] = biological target: Neu5Ac(a2-3)Gal6S(b1-4)[Fuc(a1-3)]GlcNAc
Summary of the method: as §1

[44] = biological target: Neu5Ac(a2-3)[Neu5Ac(a2-6)]GalNAc
Summary of the method: as §1

[45] = biological target: Neu5Ac(a2-8)Neu5Ac(a2-3)[GalNAc(b1-4)]Gal(b1-4)Glc
Summary of the method: as §1

B1: CCL1 (Coprinopsis cinerea) (protein)
chain: MDTQAKPPAGRYVIYNRVLSPNGEKLALTYPGYQREALTLTPLHHSANQIWILNNWDATTSSLTPETARNTQVGWGSGNVPIVLPPGNYVWTLASSAGGYIIQDGGKTVYWNAGEAVANTKVSIGGDNGLQARWIFERV
[1]
  glycan array binding signal (z-score): -0.097
[2]
  glycan array binding signal (z-score): -0.006
[3]
  glycan array binding signal (z-score): -0.148
[4]
  glycan array binding signal (z-score): -0.144
[5]
  glycan array binding signal (z-score): -0.127
[6]
  glycan array binding signal (z-score): -0.025
[7]
  glycan array binding signal (z-score): -0.142
[8]
  glycan array binding signal (z-score): -0.033
[9]
  glycan array binding signal (z-score): -0.131
[10]
  glycan array binding signal (z-score): -0.138
[11]
  glycan array binding signal (z-score): -0.161
[12]
  glycan array binding signal (z-score): 0.237
[13]
  glycan array binding signal (z-score): 1.7
[14]
  glycan array binding signal (z-score): 1.68
[15]
  glycan array binding signal (z-score): 8.48
[16]
  glycan array binding signal (z-score): 13.6
[17]
  glycan array binding signal (z-score): 7.46
[18]
  glycan array binding signal (z-score): -0.081
[19]
  glycan array binding signal (z-score): -0.164
[20]
  glycan array binding signal (z-score): -0.15
[21]
  glycan array binding signal (z-score): -0.151
[22]
  glycan array binding signal (z-score): -0.163
[23]
  glycan array binding signal (z-score): -0.119
[24]
  glycan array binding signal (z-score): 0.276
[25]
  glycan array binding signal (z-score): -0.106
[26]
  glycan array binding signal (z-score): -0.133
[27]
  glycan array binding signal (z-score): -0.131
[28]
  glycan array binding signal (z-score): -0.142
[29]
  glycan array binding signal (z-score): -0.116
[30]
  glycan array binding signal (z-score): -0.123
[31]
  glycan array binding signal (z-score): -0.152
[32]
  glycan array binding signal (z-score): -0.159
[33]
  glycan array binding signal (z-score): -0.115
[34]
  glycan array binding signal (z-score): -0.128
[35]
  glycan array binding signal (z-score): -0.124
[36]
  glycan array binding signal (z-score): -0.138
[37]
  glycan array binding signal (z-score): -0.132
[38]
  glycan array binding signal (z-score): -0.117
[39]
  glycan array binding signal (z-score): 1.63
[40]
  glycan array binding signal (z-score): -0.148
[41]
  glycan array binding signal (z-score): 3.29
[42]
  glycan array binding signal (z-score): 1.58
[43]
  glycan array binding signal (z-score): 1.5
[44]
  glycan array binding signal (z-score): -0.149
[45]
  glycan array binding signal (z-score): -0.127

Reference: the supplement of paper PMC8728848
